# Assay results taken from the supplement of paper PMC12632987.
# In all, about 1,800 sequences were measured (“median log2 fold change of GCK-ALFA target abundance (FLAG IP / Myc IP barcode read proportion)”: median about 0.14, lowest 2% from about -0.84 on). The entries come from a sample that favours the lowest values as a whole.
# T1: TRAF2, Q12933
# T1 chain: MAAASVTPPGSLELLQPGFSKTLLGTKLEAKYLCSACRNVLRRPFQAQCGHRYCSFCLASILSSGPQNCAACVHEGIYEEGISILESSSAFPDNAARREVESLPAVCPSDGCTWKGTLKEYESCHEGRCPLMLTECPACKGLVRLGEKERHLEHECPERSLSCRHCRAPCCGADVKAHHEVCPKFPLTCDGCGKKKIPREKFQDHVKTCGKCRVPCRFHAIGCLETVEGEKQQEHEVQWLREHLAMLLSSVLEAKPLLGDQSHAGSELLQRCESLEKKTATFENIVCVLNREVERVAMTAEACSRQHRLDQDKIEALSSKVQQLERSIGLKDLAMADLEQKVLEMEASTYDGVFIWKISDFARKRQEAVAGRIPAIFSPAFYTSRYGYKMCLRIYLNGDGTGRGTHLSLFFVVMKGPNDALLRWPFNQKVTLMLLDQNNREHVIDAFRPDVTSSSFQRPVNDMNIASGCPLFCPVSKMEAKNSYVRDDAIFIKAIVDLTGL
# B1: traf2_out_3_89_2284 (protein)
# chain: SHHMEALIEEARKIAEAYAKGFRKSLTFVAKQMVAEGHSLETLEGVANAAKTALVEEFRESLKERGLDEETIKEIVEELRKKLDEIVKEVIAEAKKARAA
# B2: traf2_out_6_156_2424 (protein)
# chain: MLEKIIKEAEEKIKKEIKKLAEASEEKKIKYISDIAGAVYKALQKMREAGASVEEIKEAIERLKKVAEKEAKKAGLDKDTRDLLLASINAVGEVALREAK
# B3: traf2_out_1_158_908 (protein)
# chain: STDVSTLHAVATSIAEVYAEEAKERGLEKAAELLKKLKKEIEKLYEANKDASLEEMAAKVLELIKKFEEESKSFDPETREFVEIAFRQIRSGILQVVKLA
# B4: traf2_out_5_63_2366 (protein)
# chain: SAAEEERRRLREEARLIEAAIRAVIDGREEEARRLLAEAEARGIDWRTVALYFRGMARALRLQNEPQEKIERMERAAEEARARAEAAAAAAAAAAAAAAA
# B5: traf2_out_20_38_2025 (protein)
# chain: SEEEEEEKKLEELIKVANDAYDAATAEIAALKAEGKSVEEIAEWAKEKIKEILDKVGLEEEKEELIADVDRVLDSPDALTLIARILARAVAKAKQKELQE
# B6: traf2_out_20_3_2078 (protein)
# chain: SELEAELERELDRALALLRQAAARADPETAARLDALIARLRASRELSIEDRLVAISAVRREVRALAEEARAAGRADLAALLDAAADALNRAAQLAYEILE
# B7: traf2_out_17_178_1662 (protein)
# chain: SKEEERKKISELTDELIDLAEDAAERMLELAEKEGDVSEEELEELREARRRGSATDVLALGERLIPKLKNSEELGALLEEFKARYRELSKEIAEAYERYE
# B8: traf2_out_1_27_1014 (protein)
# chain: SDEELTKLIKETDKKIAEVSLEEAKKVVKEALKEAAKLGPEDAMVLANTLIASQLDEERLKAIAEAAVEAFKELGFPEEDIERLKRIAESVLKLNKKVLA
# B9: traf2_out_11_104_655 (protein)
# chain: LTREQAREFNDFAMEARDRAREIAEAVAAELEARGHTEEAARVRALLNDPGAGISSFRNLLEELKPRLDAESRKVADAAIEELRRLQREVSEKLNELLAK
# B10: traf2_out_20_3_2147 (protein)
# chain: EELERELAEELERAKALLAEAAALADPETAARLEALRERLEASRALSPSDQLVVVSEVRREVRLLAQEARAAGDEELAALLEEAAAALNRAANLLMRIIE
# B11: traf2_out_13_95_1174 (protein)
# chain: EEEKTKKEREIASEAYDEREEVMTAYKEAVVALLGDPAAAALMDEVVRNMNEFTLEHATAQLVAAHPEKAAELQALRDEALAKMKEINKKYTEKLNEIEK
# B12: traf2_out_14_149_1247 (protein)
# chain: SHMAETLRAAAELNERIAKALEEILKLLEAGKLEEAKAALEAAIKEAEALGEELGVTTSGIFEMEHILKLLKEDPEEAKKAVKEAAERARDAAEVLRSIA
# B13: traf2_out_17_162_1536 (protein)
# chain: SPEDERLAELQKRLEELEKKLEELEKKLKNIEKLSKEELTDLLVEASELRREARELAEELRELAEKTGSPEAEELRERAEELAEKLQRIANEIYKELEKK
# B14: traf2_out_17_178_1708 (protein)
# chain: TKEEARKRISEATDEMIDLAEEAAARLLEIAEREGSLSPEELAALRRARRLGSARTTIALMERAIPRLRSAEEVRALLEELKARYRELSKEIAEALEKYE
# B15: traf2_out_5_192_2336 (protein)
# chain: SAEEEARERRLRERAEEILREAEERAKKISERTGLDYATVLATLAFSRVVARAESAEEARLMLDYIVEMITARDPSWAPIAEGEKAAALRAIDAIEAAEP
# B16: traf2_out_20_38_2023 (protein)
# chain: SMEEEEEEKLKELVEVANKAYDEYSAKFAKWKAEGKTVEEIAEEVKKEIRELLSKAGLEEEAEILIEDVDLALKSPNAERLLIRTLARAVALVKQKELQK
# B17: traf2_out_13_95_1070 (protein)
# chain: TRELARRINELADRAEERALALLAAAQAELADDPEAVAVLDEAARLAETRGIRAAIALLREAQAAHPEHREAFDALIAELEEIRRELGREVAKLIKEAEE
# B18: traf2_out_6_156_2375 (protein)
# chain: MLEKILEEAKKKIEELIKELAKASEEKKIAYISRIAGAVYRALQRMREAGASVEEIKKAVEELKKVAEEKAKEAGLDQDTIDLLLASIDAVGKVALEEAK
# B19: traf2_out_17_178_1676 (protein)
# chain: TKEEKRKKISELTDKYIDLAEATAARLLALAEAEGFMTPEELAALRAAQRRGNGRLVEALLERAIPRSPRAAEVAALLADYRARSRELAKEIAKALEEYE
# B20: traf2_out_6_156_2412 (protein)
# chain: MVEEILEKALEKVEELIKELAKASEEKKIAYISKIAGTAYRALQELREAGASLEEIEAFAEEFKKRTEELLKEAGLPEDTINLVLSALNAVFDVAIAEAK
# B21: traf2_out_11_155_735 (protein)
# chain: EEKQKLIQEMNDKIMELFEEARRRALEIARRAAERHPEHREEIEAAIEESKGFSYRSFILEMIRLFRELGLEEEAEELERLLEETQRKASKIVIETEKKL
# B22: traf2_out_17_162_1539 (protein)
# chain: SPTEERLEELERRLERLEEELKKLKEKSEKLDELSKEEISDLLVEVSELRREALRLAEELRRLAEETGSPRARELEERAERLAEELQRIANKIYKELEKK
# B23: traf2_out_11_155_726 (protein)
# chain: SKFKEAQNKIVDFNLEVGDELLKKVEEIIKEIEKEDPEVAKKLREVVEKYKKFSNRSAARAAIDLLREEGYEEYAERLEKALEEAQRKMSKKTQEIEKEL
# B24: traf2_out_6_3_2516 (protein)
# chain: MEESIRKDAETVLENMGITTAEQLKRLVKAEVNAVKKLVSRKDVDEADLAGAESVLNLTRAMVEVAYEKLPDLTEEQKKEMLALIKEAEELVKKKRKELE
# B25: traf2_out_6_3_2520 (protein)
# chain: MEESIRRDARTVLENMGITTAEQLKRLVEANVNAVKKLVSRPDVDEADLAGARSVLALTRAMVDVAAETLPDLTPEQVAEMKALIKEAEELVEKKRKELE
# B26: traf2_out_18_3_1943 (protein)
# chain: KEEELKKISEEIDKIIDEVTARAREELDRLLAEHPELAAEAEALRADLDAGAGPFGILDELARLWERAGAADEAAAARAFLREKRKKLQELVDKYEELRK
# B27: traf2_out_13_95_1132 (protein)
# chain: SAETAKKIMEIADKMLDEILAILEELLKKAEAAGVGVEEIQKAIHLAEHHSVNEAIHLLRELAKKHPEFKAELEAAIAKIEAIREKAGREVAKILKEAAE
# B28: traf2_out_1_27_1022 (protein)
# chain: SDEEFTRLIRETDRKIAEVDLEEQKKVVKEALKEAAKWGLGDARMLARTLVASQNDEERQEAIKEASLEAFKELGAPEEVIEELERVFNSIIERKKKVLA
# B29: traf2_out_18_167_1872 (protein)
# chain: SAELKKKREELTDELVRYSTIRRALLLILEALKRSREEARRLLEEYVEKYPDSEVLREALEVFETKSDEEFRKFLEEKAEELQKEANEKYKELEELEKEE
# Target: T1, TRAF2, Q12933
# Assay: median log2 fold change of GCK-ALFA target abundance (FLAG IP / Myc IP barcode read proportion) (log2 ratio); each designed protein is fused to an ALFA-tag nanobody in HEK293 cells to bring the named protein to FLAG-tagged glucokinase (GCK); Myc marks an untargeted standard; higher = target protein stabilised (more abundant)
# Details: target protein: 3xFLAG-MCP-GCK-ALFA reporter; HEK293 landing pad (RPLP)
# Method: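 LABEL-seq trans screen in HEK293 landing-pad cells. Each de novo designed 100-aa effector handle, binding the indicated effector (E3 ligase, DUB or autophagy protein), is fused to a constant NbALFA target handle and induced with 2 ug/mL doxycycline. A FLAG-MCP-GCK-ALFA target and a Myc-MCP standard reporter were transfected, and after 48 h circRNA barcodes were recovered by anti-FLAG and anti-Myc IP and sequenced. The value is the median across barcodes (at least 3 per design) of log2(FLAG/Myc read-proportion ratio), with the two transfection replicates pooled. Negative values mean degradation and positive values mean stabilisation of the target.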
row,Binder,median log2 fold change
1,B1,-0.43
2,B2,-0.0673
3,B3,0.0558
4,B4,-0.861
5,B5,-0.841
6,B6,-0.0407
7,B7,0.161
8,B8,0.337
9,B9,0.222
10,B10,0.226
11,B11,0.311
12,B12,-0.194
13,B13,0.429
14,B14,-0.184
15,B15,-1.01
16,B16,-1.38
17,B17,-0.334
18,B18,0.151
19,B19,-0.865
20,B20,0.261
21,B21,-0.138
22,B22,0.204
23,B23,0.469
24,B24,-0.56
25,B25,-0.989
26,B26,0.0947
27,B27,-0.315
28,B28,0.214
29,B29,0.106
